# Screening results as filed in PubChem BioAssay.
# DT40 TDP1 CPT – qHTS for Inhibitors of human tyrosyl-DNA phosphodiesterase 1 (TDP1): qHTS in cells in presence of CPT. chicken DT40 Tdp1-/-;hTDP1 cells + 20 nM CPT, ATP luminescence, 48 h. Potency, µM (doses to about 46.2 µM), usual class: inhibitors. 420,000 tested, 12% active. AID 686979, 2013; note: nearly all actives have a fitted effect of over 55% in size
#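 Chicken DT40 Tdp1-/- cells stably complemented with human TDP1 were seeded at 400 cells/well in medium containing 20 nM camptothecin, exposed to pin-transferred compounds, and grown at 37 °C for at least 48 hr. Viability was read as ATP luminescence.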
# ELG1 repair inh – qHTS screen for small molecules that inhibit ELG1-dependent DNA repair in human embryonic kidney (HEK293T) cells expressing luciferase-tagged ELG1; HEK293T ELG1-luciferase reporter, luminescence, 16 h; DNA damage induced by 5-fluorouridine; Potency, µM (top dose mostly 46.1 µM), hits mostly inhibitors; 330,000 tested, 2.3% active; note: nearly all actives have a fitted effect of over 55% in size
#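 HEK293T cells expressing luciferase-tagged ELG1 (2,000/well) received 5-Fluorouridine plus compound or DMSO for 16 hr at 37 °C. Luciferase was read by ONE-Glo luminescence after 30 min at room temperature.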
# HT1080 IDH1KD tx – qHTS for induction of synthetic lethality in tumor cells producing 2HG: qHTS for the HT-1080-IDH1KD cell line; HT-1080 IDH1 knockdown viability, ATP luminescence, 48 h; Potency, µM (titrated, usually from 46.1 µM), usual class: cytotoxic; 360,000 tested, 2% active
#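 After a 2 h attachment period, IDH1KD HT-1080 cells took pin-transferred compound for 48 h at 37 °C; ATP-based luminescence after 10 min room-temperature reagent incubation reported viability.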
# HT1080-NT tox – qHTS for induction of synthetic lethality in tumor cells producing 2HG: qHTS for the HT-1080-NT fibrosarcoma cell line; HT-1080-NT fibrosarcoma viability, CellTiter-Glo ATP luminescence, 48 h; Potency, µM (highest dose often 46.1 µM), hits mostly cytotoxic; 360,000 tested, 1.6% active; AID 686970, 2013;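 note: NT is the 2HG producing partner of a matched IDH1 knockdown line; nearly all actives have a fitted effect of over 55% in size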
#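 HT-1080-NT fibrosarcoma cells (2HG-overproducing), 750 cells/well in RPMI with 5% FBS, dosed after 2 h and incubated 48 h at 37C. CellTiter-Glo luminescence normalized to DMSO and no-cell wells; concentration-response curves fitted and classed.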
# DT40 TDP1 no CPT – qHTS for Inhibitors of human tyrosyl-DNA phosphodiesterase 1 (TDP1): qHTS in cells in absence of CPT; DT40 Tdp1-/- hTDP1 cells, no CPT, ATP luminescence, 48 h; Potency, µM (titrated, usually from 46.2 µM), hits mostly inhibitors; 420,000 tested, 15% active; AID 686978, 2013; note: nearly all actives have a fitted effect of over 55% in size
#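 Growth of hTDP1-complemented DT40 Tdp1-knockout cells is measured by ATP luminescence after at least 48 hr compound exposure at 37 °C, with DMSO substituting for the 20 nM CPT used in the parallel screen.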
# IL-1B inflam inh – qHTS for Inhibitors of Inflammasome Signaling: IL-1-beta AlphaLISA Primary Screen; activity change, % at 57.5 µM; THP-1 LPS/ATP IL-1B secretion, AlphaLISA, 16 h; hits give low values; 360,000 tested, 4.7% active; AID 743279, 2014; in the data active = activity change below about -50%; inconclusive = mostly about -30% to -49%
#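 Secreted IL-1B measured by AlphaLISA bead assay after 16 h compound exposure of THP-1 cells; compounds (final up to 57.5 uM) added 1 h before LPS (250 ng/mL) and ATP (1.25 mM) stimulation; lower signal means less secretion.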
# Numbers stand for hits; n = inactive; u = inconclusive; x = no result shown; [ ] = another dose, or the depositor's remark. Compounds with a hit are over-represented: about 19% of the library has one in this group of screens. Unless noted, calls come from the whole dose curve; as a rule, active = well fitted curve in the direction sought with a large enough effect; inconclusive = small, poorly fitted or top-dose-only effect, or another doubt; inactive = no such curve, though single readings can be large; an effect the other way counts as inactive or inconclusive.
SMILES,DT40 TDP1 CPT,ELG1 repair inh,HT1080 IDH1KD tx,HT1080-NT tox,DT40 TDP1 no CPT,IL-1B inflam inh
CCCCc1ccc(NC(=O)CN(C)CC(=O)Nc2ccccc2Cl)cc1,u,u,n,n,23µM,-74
Cc1ccc(-n2c(SCC(=O)N3CCOCC3)nnc2-c2cccnc2)cc1,n,u,n,n,n,n
CCOC(=O)CCCCCC(=O)Nc1ccc2c(c1)C(=O)N([C@@H](C)CO)C[C@@H](C)[C@H](CN(C)C(=O)c1ccncc1)OCCCC[C@H](C)O2,n,x,n,n,n,n
CCOC(=O)C(C)Sc1nc2c(cnn2-c2ccc(F)cc2)c(=O)[nH]1 (stereo unspecified),20.6µM,n,n,n,u,n
CC1=C(C(=O)N(C(C)C)C(C)C)CC(CC(=O)NCCN2CCOCC2)C(=O)N1Cc1ccc(F)cc1 (stereo unspecified),n,x,n,n,n,n
COc1ccc(CCNC(=O)c2cc3cc(F)ccc3nc2C)cc1OC,21µM,x,n,n,9.2µM,n
CC(=O)Nc1nc(-c2ccc(-c3ccccc3)cc2)cs1,n,x,n,n,n,n
COC(=O)C1(C(=O)OC)C2CCCCC2N(S(=O)(=O)c2ccc(C)cc2)[C@@H]1CC(C)=O (stereo partly specified),n,x,n,n,n,n
COc1ccccc1CNC(=O)c1cc2cccc3c2n1CCS3,18µM,x,x,x,u,x
CCOC(=O)Cc1csc(NC(=O)Cc2ccc(Cl)cc2)n1,u,u,n,n,n,n
CC(C)C[C@H](NC(=O)c1nc[nH]c1C(=O)N[C@@H](CC(C)C)C(=O)OC(C)(C)C)C(=O)OCc1ccccc1,u,n,u,u,u,n
CC(C)C(=O)N1CCCC1(C)C(=O)NCc1ccc(Cl)cc1 (stereo unspecified),n,x,u,n,n,n
CCOC(=O)c1cc(CC)sc1NC(=O)c1ccc(N2CCOCC2)c([N+](=O)[O-])c1,n,n,n,n[9.24 µM],n,u
COc1cc2c(cc1OC)C(c1cc(Br)ccc1F)N(C(=O)CCl)CC2 (stereo unspecified),1.5µM,n,21µM,21µM,1.6µM,-71
CN(CCc1ccccc1)C(=O)c1ccc(NC(=O)Cc2cccc(NC(=O)C3CCN(C(=O)C4CCCC4)CC3)c2)cc1,u,x,n,n,9.2µM,n
Cc1ccc(S(=O)(=O)N(CC(=O)c2ccc(Cl)cc2)C(=O)N2CCN(C)CC2)cc1,n,n,n,n,n,n
CCOC(=O)c1cc(-c2ccc(C)cc2)n(CCC(=O)Nc2ccc(OC)c(OC)c2)c1C,u,x,x,x,18µM,x
CCNC(=O)NC(=O)C(C)OC(=O)CNS(=O)(=O)c1c(Cl)cc(Br)cc1Cl (stereo unspecified),n,n,n,n,n,n
CCCc1nnc(SCC(=O)Nc2cccc(C(F)(F)F)c2)o1,n,n,n,n,n,n
CC1CCCCC1NC(=O)COC(=O)c1c2c(nc3ccccc13)/C(=C\c1ccco1)CC2 (stereo unspecified),29µM,x,n,n,23µM,u
Fc1ccc(N2CCN(Cc3nnc(-c4ccccc4)o3)CC2)cc1,n,n,n,n,n,n
COc1ccccc1-c1c(C)nn2c(N3CCN(c4ccc(F)cc4)CC3)cc(C)nc12,u,x,x,x,n,x
CC(C)(C)c1ccc(-c2nc(C#N)c(N3CCC(C(N)=O)CC3)o2)cc1,n,n,u,u,u,-94
COc1ccccc1Cc1c(-c2ccc(Cl)cc2)nc2ccc(Br)cn12,21µM,x,n,n,u,n
Cc1ccc(S(=O)(=O)N2CCN(CC(=O)NCC3(N4CCOCC4)CCCCC3)CC2)cc1,n,n,n,n,n,n
SMILES,DT40 TDP1 CPT,ELG1 repair inh,HT1080 IDH1KD tx,HT1080-NT tox,DT40 TDP1 no CPT,IL-1B inflam inh
CCNC(=O)C1CCCN(C(=O)c2ccco2)CC1 (stereo unspecified),n,x,n,n,n,n
S=C(NN=C(C1CC1)C1CC1)Nc1ccccc1,21µM,u,n,n,u,n
O=C(NCC[C@H]1CC[C@@H](NC(=O)C2CCC2)[C@@H](CO)O1)c1cc(Cl)cc(Cl)c1,n,x,n,n,n,n
COc1cc(C(=O)NC(=S)Nc2ccc3c(c2)C(=O)N(C)C3=O)cc(OC)c1OC,n,n,n,n,3.7µM,n
OCC[C@H]1C[C@@H](O)[C@H](O)[C@@]2(Cc3ccccc3O2)O1,n,n,n,n,n,n
COc1ccc(C(CC(=O)O)c2ccc3c(c2)OCO3)cc1 (stereo unspecified),n,n,n,n,n,n
CCOC1=C2[C@@H](CN(S(=O)(=O)c3ccc(C)cc3)[C@H]2c2ccc(CC)cc2)[C@H]2C(=O)N(C)C(=O)[C@H]2C1,u,x,n,n,u,n
CSc1ccccc1OCc1cc(C(=O)NCCn2nc(C)cc2C)no1,12µM,u,n,n,u,n
Cc1cc(=O)c(C(=O)Nc2cccc(C(=O)NC3CC3)c2)nn1-c1ccccc1Cl,n,n,n,n,n,-54
CC(CCc1ccccc1)NC(=O)COC(=O)c1ccc(S(C)(=O)=O)c([N+](=O)[O-])c1 (stereo unspecified),2.31µM,u,7.31µM,16.4µM,2.31µM,-107.6
COC(=O)CN(c1ccc(F)cc1)S(=O)(=O)c1ccccc1,n,n,n,n,n,n
CCc1ccc(OCC(=O)N(Cc2ccc(OC)cc2)C2CCS(=O)(=O)C2)cc1 (stereo unspecified),u,x,x,x,n,x
COc1ccc(-c2sc3ccc(N4CCOCC4)cc3c2-c2ccc(O)cc2)cc1,u,n,n,n,u,n
O=C(NCC(c1cccnc1)N1CCc2ccccc2C1)c1ccc(F)c(F)c1 (stereo unspecified),8.2µM,x,x,x,7.31µM,x
O=C(NC1CC(=O)N(c2cccc(F)c2)C1)C(=O)c1c[nH]c2ccccc12 (stereo unspecified),n,u,n,n,n,n
CC(C)(C)c1ccc(OCCn2nc(C(=O)O)c3ccccc3c2=O)cc1,16.4µM,n,n,n,20.6µM,n
COc1ccc2[nH]c(=O)c(CN(CC3CCCO3)C(=O)Nc3ccc(F)cc3)cc2c1 (stereo unspecified),16µM,7.3µM,n,n,12µM,n
O=C(CCc1ccccc1)N1CCc2c([nH]c3ccccc23)C1c1ccc(Cl)cc1 (stereo unspecified),16µM,x,x,x,26µM,x
Cc1cccc(NS(=O)(=O)c2c(C)nc3sccn3c2=O)c1C,n,x,x,x,n,x
Cc1ccc(S(=O)(=O)N2CCN(C(=O)c3cc(-c4ccc(Br)cc4)n[nH]3)CC2)c(C)c1,16.4µM,x,x,x,11.6µM,x
